Shown is part of a subset that was picked to be rich in hits. No count for the full screen is at hand.
Tested on: T1, Caupolican (Caup) homeodomain DNA-binding domain
T1 sequence: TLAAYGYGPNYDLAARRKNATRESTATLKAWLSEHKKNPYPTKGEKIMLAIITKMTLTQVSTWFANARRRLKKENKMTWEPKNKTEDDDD
Experiment: PBM E-score (8-mer, recovered from the published 9-mer minima) (E-score (dimensionless, -0.5 to 0.5)); Drosophila protein; higher = stronger relative binding preference, active = 0.31 or more
Method in brief: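 Caup's homeodomain DNA-binding domain (residues 214-303) was made by in vitro transcription and translation and applied at 100 nM to custom-designed protein binding microarrays. Each value is an enrichment score that gives relative binding preference for a short DNA word, with higher meaning stronger. The 8-mer values were recovered from published 9-mer scores, each of which was the minimum of its two constituent 8-mer scores. A cutoff of 0.31 marks candidate sites.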

Sequence | PBM E-score
ATAACAAA | 0.205 (inactive)
TACATCAA | 0.331 (active)
GATTCGGC | -0.0366 (inactive)
CTTGTTAC | 0.365 (active)
CCGGTCAA | -0.0503 (inactive)
AGCGTCCA | -0.0936 (inactive)
ACATGTGA | 0.312 (active)
GGCATGAA | 0.0161 (inactive)
CCCTTGTA | 0.337 (active)
CCTAAAAC | -0.07 (inactive)
AGTCATTG | 0.121 (inactive)
ACAACTTG | 0.271 (inactive)
CATACACC | 0.15 (inactive)
ATTAGTGC | 0.105 (inactive)
CTAGCGTA | -0.0972 (inactive)
GGTGTACA | 0.327 (active)
GCTCGTGA | -0.064 (inactive)

Sequence | PBM E-score
CACACCGG | -0.087 (inactive)
AGTACAAC | 0.275 (inactive)
ACAAGGAG | 0.224 (inactive)
AACACTAA | 0.166 (inactive)
AACGGGTA | 0.0722 (inactive)
CGTCTATC | 0.0194 (inactive)
AGATGTCC | 0.234 (inactive)
GCATGAAA | 0.111 (inactive)
AGCCCAGC | -0.172 (inactive)
CATTACAC | 0.311 (active)
GTGTATTA | 0.297 (inactive)
AATCTAGT | 0.0691 (inactive)
AGCTTGTG | -0.0301 (inactive)
GATGTGCA | 0.102 (inactive)
CTTTGTCA | 0.0793 (inactive)
CCTGTACG | 0.0896 (inactive)
AACAAACA | 0.338 (active)
